# Screening data deposited in PubChem by National Center for Advancing Translational Sciences (NCATS).
# The list is not random: actives were taken first. Their share in the collection is about 3.8%.
# HT1080-NT tox: kills 2HG-producing HT-1080-NT fibrosarcoma cells | HT-1080-NT fibrosarcoma viability, CellTiter-Glo ATP luminescence, 48 h | Potency, µM (doses to about 46.1 µM), hits mostly cytotoxic | actives 1.6% (n = 360,000) | AID 686970;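 further: NT is the 2HG producing partner of a matched IDH1 knockdown line; nearly all actives have a fitted effect of over 55% in size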
#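 Viability by CellTiter-Glo luminescence after 48 h compound exposure at 37C of HT-1080-NT cells (750/well, RPMI, 5% FBS). % activity scaled between DMSO wells and medium-only wells, then curve-fitted and categorized by curve class.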
# TGFb inhibitor: blocks TGF-b signaling. AID 588855. HepG2 CAGA-GFP TGF-b/SMAD3 reporter, GFP fluorescence, 18 h; TGF-beta stimulated, 500 pg/mL final. actives 1.2% (n = 410,000). Potency, µM (series often up to 46.1 µM), actives largely listed as inhibitors; further: nearly all actives have a fitted effect of over 65% in size
#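 Per well, imaged GFP fluorescence of HEPG2 CAGA-GFP cells gives the signal; cells get compound, then TGF-beta (500 pg/mL final), 18 h at 37 degrees C; %Activity versus -TGF-beta and +DMSO controls.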
# HT1080 IDH1KD tx: kills HT-1080 cells with IDH1 knockdown. HT-1080 IDH1 knockdown viability, ATP luminescence, 48 h. Potency, µM (doses to about 46.1 µM), most hits filed as cytotoxic. actives 2% (n = 360,000). AID 686971
#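 After a 2 h attachment period, IDH1KD HT-1080 cells took pin-transferred compound for 48 h at 37 °C; ATP-based luminescence after 10 min room-temperature reagent incubation reported viability.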
# HepG2 tox: counter-screen for TGF-b inhibitors: cytotoxicity in HepG2 cells; HepG2 CAGA-GFP viability, ATP luminescence, 18 h; Potency, µM (titrated, usually from 46.1 µM), most hits filed as cytotoxic; actives 0.76% (n = 410,000)
#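 HepG2 CAGA-GFP cells (1000/well, DMEM with 1% FBS) received compound, then TGF-beta at 500 pg/mL final, and were incubated 18 hours at 37 degrees C. Viability was read by CellTiter-Glo luminescence. Media-only wells were set as complete cell-killing and DMSO as no toxicity.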
# S2 tox: cell viability loss in ATXN counter-screen | S2 cells (HEK-293 line with an ATXN2-luciferase reporter) viability, CellTiter-Fluor protease fluorescence, 24 h | Potency, µM (top dose mostly 56.7 µM), most hits filed as cytotoxic | actives 0.49% (n = 400,000) | AID 651635; further: nearly all actives have a fitted effect of over 40% in size
# ATXN2 expr inh: inhibitors of ATXN2 expression. HEK-293 ATXN2-luciferase reporter, luminescence, 24 h. Potency, µM (series often up to 57 µM), most hits filed as inhibitors. actives 0.72% (n = 360,000). AID 1745845; further: nearly all actives have a fitted effect of over 55% in size
#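 qHTS (up to 57 uM final) was run with 24 h compound exposure of reporter cells at 37 °C. Each well was multiplexed: SteadyGlo luminescence measured ATXN2-luciferase expression after a fluorogenic Gly-Phe-AFC viability readout (25 uM final).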
# A number is an active result; - = inactive; ? = inconclusive; . = not tested or not shown. The call rests on the fitted dose curve; in most records, active means well fitted curve in the direction sought with a large enough effect; inconclusive means small, poorly fitted or top-dose-only effect, or another doubt; inactive means no such curve, though single readings can be large; an effect the other way counts as inactive or inconclusive.
SMILES,HT1080-NT tox,TGFb inhibitor,HT1080 IDH1KD tx,HepG2 tox,S2 tox,ATXN2 expr inh
NC(=S)NN=C1c2ccccc2-c2ccccc21,-,6.3µM,-,-,1.4µM,.
CCOC(=O)C(C)Oc1cccc2c(=O)n(CC(=O)NCCc3ccccc3)ccc12 (stereo not drawn),-,-,-,-,-,-
O=C(c1cccc([N+](=O)[O-])c1)N1CCN(c2cccc(Cl)c2)CC1,?,-,?,-,-,-
O=C(NCCN1CCOCC1)c1cc(S(=O)(=O)Nc2ccccc2F)c(Cl)cc1Cl,-,-,-,-,-,-
COc1ccc(OCCN2CCC(C(=O)NC(c3ccsc3)c3ccccc3C)CC2)cc1 (stereo not drawn),?,-,?,-,?,-
COc1ccccc1CNc1ncnc2sc(C(=O)N3CCN(C)CC3)c(C)c12,.,.,.,.,-,.
O=C1NC(c2ccccc2)(c2ccccc2)C(=O)N1COP(=O)(O)O,.,.,.,.,-,-
COc1cccc(-c2cc(NC=O)c3ncc(-c4ccc(OC)c(OC)c4)n3c2)c1,2.91µM,?,6.51µM,-,?,?
CCN(CC)C(=O)C1CN2CCc3cc(OC)c(OC)cc3C2CC1OC(C)=O (stereo not drawn),.,.,.,.,-,-
O=C(Nc1cccc(Cl)c1)c1cccc(Oc2ccc([N+](=O)[O-])cc2Cl)c1,?,16µM,?,-,?,.
Cc1ccccc1-c1ocnc1C(=O)Nc1ccccc1NC(=O)c1ccccn1,3.66µM,11.2µM,?,-,?,-
O=C(Nc1cccc2ccccc12)OC1C=CS(=O)(=O)C1 (stereo not drawn),18µM,-,?,-,-,?
COc1cc(-c2coc3c(C(=O)Nc4ccc(C(C)C)cc4)cccc23)ccc1O,?,?,21µM,-,-,-
Cc1cc(C)c(/C=N/NC(=O)c2nnn(-c3nonc3N)c2CN2CCC(C)CC2)c(C)c1,?,?,?,-,?,-
Cc1ccc(Oc2coc3cc(OC(=O)c4cccs4)ccc3c2=O)cc1,-,-,-,-,-,-
NC(Cc1ccc(Cl)cc1)c1csc(NC(=O)Nc2ccccc2)n1 (stereo not drawn),23µM,16µM,18µM,16µM,?,?
Cc1ccc2c(c1)c1c(n2CC(O)CN2CCCCC2C)CCCC1 (stereo not drawn),18µM,-,?,-,-,-
C[N+]1(CC(=O)c2ccc(-c3ccccc3)cc2)CCOCC1,.,-,.,-,.,.
Cc1noc(C)c1CCC(=O)N1CCOc2ccc(CN3CCN(c4ccccn4)CC3)cc2C1,.,.,.,.,-,.
CCOc1c(Cl)cc(CNCC(O)c2ccccc2)cc1OC (stereo not drawn),-,-,-,-,-,-
CO[C@@]1(NC(=O)CSC[C@@H](N)C(=O)O)C(=O)N2C(C(=O)O)=C(CSc3nnnn3C)CS[C@@H]21,.,.,.,.,-,-
Cc1cc(Cl)cc(C)c1OCCOCCNCc1ccccc1,?,?,-,14µM,?,.
O=C1OC(c2ccc(F)cc2)CC1CN1CCOCC1 (stereo not drawn),?,-,16µM,-,-,-
Cc1ccc(S(=O)(=O)N2C[C@H]3n4c(=O)ccc(=O)n4C[C@H](OC(=O)NCC4CCCCC4)[C@@]3(O)C2)cc1,20.6µM,?,?,-,22.4µM,15.8µM
CCCCN=C1NN=C(c2ccc3c(c2)OCCO3)CS1,-,-,-,-,-,-
Cc1ccc(-n2[nH]c(C)c(C=Nc3ccc4[nH]c(=O)[nH]c4c3)c2=O)cc1,?,?,?,12.6µM,-,-
O=C(N/N=C/c1cc(Br)ccc1O)c1ccccc1Cl,?,?,16µM,-,-,?
O=C1NC[C@H](Cc2ccccc2)N(C[C@H]2CCCN2C[C@H](Cc2ccccc2)N2C[C@H](Cc3ccccc3)N(CC3CCCCC3)C(=O)C2=O)C1=O,?,?,?,7.08µM,17.8µM,?
COc1cccc(-c2nc(CS(=O)(=O)CC(=O)Nc3c(C)cc(C)cc3C)c(C)o2)c1,.,10µM,.,-,.,.
COc1ccccc1-n1c(=O)oc2ccc(Cl)cc2c1=O,2.9µM,?,2.9µM,-,?,-
